Results taken from PubChem BioAssay (EPA / NIEHS).
The source made the active and inactive calls. Rule for the calls: active = hit-call score of the fitted dose curve at least 0.9, where 1 is the maximum; inactive = score below 0.9.

Assay: ATG_M_32_CIS: Attagene CIS-FACTORIAL HepG2 Assay for M32 Transcription Factor (Internal Marker) (AID 2282949);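 note: background control marker of the multiplexed CIS panel rather than a real target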
Settings: HepG2 Attagene cis-factorial M32 reporter, mRNA; actives raise or lower the signal
Procedure: ATG_CIS is a cell-based, multiplexed-readout assay that uses HepG2, a human liver cell line, with measurements taken at 24 hours after chemical dosing in a 24-well plate.ATG_M_32_CIS is one of 52 assay component(s) measured or calculated from the ATG_CIS assay. It is designed to make measurements of mRNA induction, a form of inducible reporter, as detected with fluorescence intensity signals by Reverse transcription polymerase chain reaction (RT-PCR) and Capillary electrophoresis technology.Data from the assay component ATG_M_32_CIS was analyzed into 1 assay endpoint. This assay endpoint, ATG_M_32_CIS, was analyzed with bidirectional fitting relative to DMSO as the negative control and baseline of activity. Using a type of inducible reporter, measures of mRNA for gain or loss-of-signal activity can be used to understand the background control at the transcription factor-level as they relate to the gene . Furthermore, this assay endpoint can be referred to as a secondary readout, because this assay has produced multiple assay endpoints where this one serves a background control function. To generalize the intended target to other relatable targets, this assay endpoint is annotated to the background measurement intended target family, where the subfamily is internal marker.
Human liver HepG2 cells are transiently transfected with multiple reporter transcription units (MRTUs) in 6-well plates using FuGene 6 reagent (Roche; 3 ml FuGene/1 mg DNA). The MRTU constructs are regulated by a cis-regulating element (promoter). […] A major difference between the CIS and TRANS system is that in CIS activities of endogenous TFs are measured, whereas the TRANS assay evaluates changes in activities of exogenous, chimeric NR-Gal4 proteins. […] At the end of 24 hour incubation, total RNA was isolated using TriZol reagent (Invitrogen). The isolated RNA is then reverse-transcribed using oligo(dT) primer and Mo-MLV reverse transcriptase (Invitrogen) with DNAse I (Ambion) treatment for 30 min. The one-tenth of the produced cDNA was amplified by PCR using Taq DNA polymerase (Invitrogen) and two reporter sequence-specific primers. The PCR products were fluorescently labeled by primer extension with 6-arboxyfluorescein (6-FAM) 5'-labeled reporter sequence-specific primer (2 min at 95 C, 20 s at 68 C and 10 min at 72 C) and these products were digested with 5U of HpaI (New England Biolabs) for 2h at 37 C. The fragments were purified using Qiaquick PCR columns (Qiagen), analyzed on an ABI 3130xL genetic analyzer (Applied Biosystems) with peak positions identified by using a set of X-rhodamine (ROX)-labeled MapMarker1000 molecular weight standards (BioVentures). The raw capillary electrophoresis data was processed using Attagraph software (Attagene).

outcome, inactive:
COC(=O)c1ccc(C)cc1C1=NC(C)(C(C)C)C(=O)N1 (stereo not given) (tested in a mixture with another compound)
N#Cc1ccc(CC(=O)c2cccc(C(F)(F)F)c2)cc1
CCOc1ccc(NC(=O)CC(C)O)cc1 (stereo not given)
CC(C)=CCCC(C)CC(=O)O (stereo not given)
NC(=S)NNC(N)=S
CCC(Cl)C(Cl)C(Cl)CC(Cl)C(Cl)C(C)Cl (stereo not given)
CC(C)(C)C1=CC(=O)C(C(C)(C)C)=CC1=O
NC1CCCCC1N (stereo not given)
CS(=O)(=O)c1ccc(Cl)cc1
COc1cc(Cl)c(OC)cc1N
CCCCC(CC)C(=O)OC(C)C (stereo not given)
IC(I)I
OCc1cccc(Oc2ccccc2)c1
O=C1OC(=O)c2c(Br)c(Br)c(Br)c(Br)c21
C=C1CC[C@H](O)C/C1=C/C=C1\CCC[C@]2(C)[C@@H]([C@H](C)/C=C/[C@H](C)C(C)C)CC[C@@H]12
C1=CC2C3C=CC(C3)C2C1 (stereo not given)
COC(C)(C)CC(C)=O
Cc1cc(S(=O)(=O)O)ccc1N=Nc1c(O)ccc2ccccc12
Cc1ncc[nH]1
CC(=O)NCCO
CCCC(=O)C(CC)Sc1ccoc1C (stereo not given)
FC(F)(F)COCC(F)(F)F
Cc1ncc([N+](=O)[O-])n1CCO
CCCCCCOC(=O)CCC
CCCC(O)C(O)CO (stereo not given)
COc1cc(CCC(C)=O)ccc1O
CCC(C)S (stereo not given)
COc1ccccc1N=Nc1c(S(=O)(=O)O)cc2cc(S(=O)(=O)O)cc(NC(C)=O)c2c1O
CC(C)Nc1nc(N)nc(Cl)n1
COc1ccc(CCC(C)=O)cc1
CCNCCO
Brc1ccc(Br)c(Br)c1
C=COCCOCCOC=C
CC(C=O)Cc1ccc(C(C)(C)C)cc1 (stereo not given)
C[C@H]1C[C@@H](O)CC(C)(C)C1
CC(C)CCCCCCc1ccc(OCCOCCO)cc1
CCCCCCCCN1CCCC1=O
Cc1cc(=O)oc2cc(N(C)C)ccc12
O=C(O)COCC(=O)O
c1ccc(Oc2ccccc2)cc1
